Experimental data: ChEMBL document CHEMBL3988442, “University of Dundee, Small-Polar-MMV Screening Library” (2021)
Among all 48,000 compounds or so, about 13,000 (27%) showed an effect of 50% or more. This is one part of the list.

Each compound was assayed on Wolbachia pipientis (assay: Anti-Wolbachia Cell-Based Screen). Details: 5 µM.
Type: functional
Set-up: scale not given: in the data most compounds retested in dose-response had high values

SMILES | Percent Effect
Cc1nc2cc(C(=O)N(CCC#N)CCC#N)ccc2n1C | -0.9305%
Cc1noc([C@]23COC[C@H]2CN(C(=O)COC2CCCC2)C3)n1 | 97.21%
COc1cccc(COC(C)C(=O)NCc2nnc3n2CCC3)c1 (stereo not drawn) | 0.6682%
Cn1nccc1NC(=O)Cn1ccc(-c2ccc3c(c2)OCO3)n1 | 132.1%
CC(C)n1ccnc1C1CCCN(c2cncc(N(C)C)n2)C1 (stereo not drawn) | 9.354%
CCNC(=O)C1CCN(c2cc(-c3ccccc3F)nc3ccnn23)C1 (stereo not drawn) | -1.287%
CN(C)C(=O)CN1CCC2(COCc3cnc(-c4cccnc4)nc32)C1.O=C(O)C(F)(F)F.O=C(O)C(F)(F)F (stereo not drawn) | 108.5%
COc1ccc(N2CCN(C(=O)CCn3nccc3C)C(C)C2)cc1 (stereo not drawn) | -2.814%
Cc1ccc(-c2nc(CSCCC(=O)NC(N)=O)co2)c(C)c1 | 110.2%
O=C(Cc1cccnc1)N1CCCC2(CCN(C3CCOCC3)C2)C1.O=C(O)C(F)(F)F.O=C(O)C(F)(F)F (stereo not drawn) | 3.784%
Cc1cc(N2CCCN(C(C(=O)O)c3cccc(C)c3F)CC2)ccn1 (stereo not drawn) | 1.101%
CN(Cc1noc2c1CCCC2)C(=O)Cn1c(=O)cnc2ccccc21 | 5.556%
CC(OCC1CC1)C(=O)NCc1ccc(Cn2ccnc2)cc1 (stereo not drawn) | -1.593%
O=C1CC(c2cccs2)Cc2[nH]c(=O)ccc21 (stereo not drawn) | 3.972%
CN1CCCC[C@@H]2[C@H]1[C@@H](c1ccccc1)CCN2C(=O)c1ccccn1 | 98.54%
CCCN(C(=O)CCS(=O)(=O)Cc1ccccc1)c1cccc(C)c1 | -47.75%
COc1cc(CN2CC[C@@]3(CCCO3)[C@@H](O)C2)ccc1F | -7.237%
O=C(Nc1ccccc1)c1ccc2c(c1)C1(CCCCC1)CN2.O=C(O)C(F)(F)F | 15.72%
COCCn1/c(=N/C(=O)C(C)C)sc2cc(Cl)ccc21 | 4.263%
Cc1cc(C)n(CC(C)CNC(=O)NCc2ccco2)n1 (stereo not drawn) | 7.726%
O=c1cc(Cn2cncn2)nc2n1CCCN(CC1CC1)C2 | -9.621%
Cc1nc(C)c(CN2CCOC[C@H](Oc3ccccc3)C2)s1 | -8.964%
COc1cccc(CC2CN(C(=O)c3ccnn3C)CCO2)c1 (stereo not drawn) | 14.16%
COc1ccc(NC(=O)N2CCC3(CC2)NC(=O)CC3C(=O)O)cc1Cl (stereo not drawn) | -5.291%
COc1ccnc(N2CCCN(c3nc(C4CC4)ns3)CC2)n1 | 2.276%

SMILES | Percent Effect
CCC1CCCCN1C(=O)c1ccnc(N(C)C)c1 (stereo not drawn) | 113.6%
Cc1nnc2n1CCN(Cc1csc(COc3ccccc3)n1)C2 | 109.3%
Cc1ccccc1CC(=O)NCCNc1nccc(C(F)(F)F)n1 | -4.75%
CN1CCCCC[C@@H]2[C@@H]1[C@H](c1ccccc1)CN2C(=O)c1ccccn1 | 114.6%
Cn1cc(C(=O)NC2CCN(C(=O)NCC3CCSCC3)CC2)cn1 | -0.1776%
CCN1CCCC(c2c(-c3ccccc3)ncn2CCc2c[nH]cn2)C1 (stereo not drawn) | -19.27%
Fc1cnc(N2CC[C@@H](N3CCOCC3)[C@@H]2Cc2cccnc2)nc1.O=C(O)C(F)(F)F.O=C(O)C(F)(F)F | -8.935%
CC(C)CSc1ccc(-n2cccn2)nn1 | -15.59%
O=C(C1CCCS1)N1CCOc2cccc(F)c21 (stereo not drawn) | -0.5094%
COCC(=O)N1C[C@H](N(C)Cc2cncnc2)[C@H]2OCCC[C@H]21 | 102.5%
CN(c1cccnc1N1CCCC1)S(=O)(=O)c1cccs1 | 3.267%
CCOCC(=O)N1C[C@@H](O)[C@H](N2CCN(c3ccccc3)CC2)C1 | 110.9%
Cc1nc(C)n(C2CCCN(C(=O)CCc3ccncc3)C2)n1 (stereo not drawn) | 4.522%
CCc1nc(C2CCCN2Cc2noc(Cc3ccccc3)n2)no1 (stereo not drawn) | -2.758%
N#Cc1ccnc(N2CCN(C(=O)NC3CCS(=O)(=O)C3)CC2)c1 (stereo not drawn) | 5.841%
CCC(NC(N)=O)c1ccccc1OCC(=O)N1CCCC1 (stereo not drawn) | -5.34%
COc1ccccc1C1(CNc2ccc(C(=O)N(C)C)cn2)CC1 | 4.76%
CN(C)CC1CN(Cc2cc(Cl)cc3cccnc23)CCO1 (stereo not drawn) | -1.777%
CC(C)OC(=O)[C@@H]1CCN(C(=O)c2ccccn2)[C@@H]1c1ccc(F)cc1 | 116.9%
COCC(=O)N1CCC(Oc2cccc(C)c2)CC1 | 14.96%
COc1ccccc1C1(CNc2cn[nH]c(=O)c2Cl)CCOCC1 | -1.761%
Cc1nc(CN2Cc3nccn3CC(COCC3CC3)C2)cs1.O=C(O)C(F)(F)F (stereo not drawn) | -7.932%
COC(=O)C(CNC(=O)Nc1cn[nH]c1)Cc1cccc(C)c1 (stereo not drawn) | -11.43%
COCCn1c(=O)n(Cc2ccc(Cl)s2)c2cc(C(=O)O)ccc21 | 5.462%
Cc1cc(C(=O)N2C[C@@H](CN3CCCCC3)[C@@H](CO)C2)ccc1O | -7.322%

SMILES | Percent Effect
CC(C)c1cc(C(=O)NCC(O)C2CCOCC2)nn1C(C)(C)C (stereo not drawn) | -4.207%
CC(C)(C)N1CCN(C(=O)c2cccnc2-n2cncn2)CC1 | -9.982%
Cc1ccc(C(C)NC(=O)Cc2c(C)nc3cc(=O)[nH]n3c2C)s1 (stereo not drawn) | 3.622%
CCc1ccc(C(=O)Nc2cc(N3CCNC3=O)ccc2Cl)o1 | 2.04%
FC(F)c1nnc2ccc(N3CCC4(CCOC4)C3)nn12 (stereo not drawn) | -11.38%
Cc1cccc(NCc2ncc(C(C)(C)C)o2)c1 | -14.59%
Cc1nc(C2CCN(C(=O)CO)CC2)cc(N2CCOCC2)n1 | 8.233%
CNC(=O)c1cc(-c2ccccc2OC)[nH]n1 | 118.3%
Cc1nc(C2CCN(C(=O)c3ccc(=O)n(C)c3)CC2)c2sccn12 | -4.246%
CCn1ccnc1CN1CCN(c2nccc(OC)n2)CC1C (stereo not drawn) | -24.68%
Cn1cc2c(n1)C(COCC1CC1)CN(Cc1ccsc1)C2 (stereo not drawn) | -15.61%
O=C(NCC1CCCOC1)c1ccc(-c2cccs2)[nH]c1=O (stereo not drawn) | 1.044%
CCOC1CCCN(C(=O)c2[nH]nc(C(C)C)c2Br)C1 (stereo not drawn) | -3.012%
O=C(Cc1ccsc1)N1CCC2(CCCN(CC3CCOCC3)C2)C1 (stereo not drawn) | -0.5355%
CCOc1ccc(CN2CCCC(c3cc4ncccc4[nH]3)C2)cc1 (stereo not drawn) | 111.1%
Cc1cncc(C(=O)N2CCC3(CC2)NC(=O)CC3c2ccccc2)c1.O=C(O)C(F)(F)F (stereo not drawn) | -43.74%
Cc1cccc(N2CCc3ncc(CNS(C)(=O)=O)n3CC2)n1.O=C(O)C(F)(F)F | 88.7%
Cn1cc(C(=O)N2CCCC(Cc3nccs3)C2)cn1 (stereo not drawn) | -5.021%
CCSCCC(=O)NCCn1nc2ccccn2c1=O | -5.498%
CCN(Cc1ccc2c(c1)OCO2)Cc1nc2c(cnn2C)c(=O)[nH]1 | 112.4%
Cc1ncccc1C(=O)Nc1cccc(Cn2ccccc2=O)c1 | 100.7%
Cc1ncsc1CCC(=O)NC1CCN(c2ccc(Cl)nn2)CC1 | -3.367%
Cc1cccc(C(=O)NC(C(=O)NCc2ccc(O)nc2)C(C)C)c1 (stereo not drawn) | 103%
COc1ccccc1-c1cc(NC(=O)CCC2CCCO2)[nH]n1 (stereo not drawn) | 4.714%
CC(C)N1CCC2(CC1)CC(c1cccnc1)C(=O)N2 (stereo not drawn) | -11.82%

SMILES | Percent Effect
COCC(C)NC(=O)CN1CCC2(CC1)OCCO2 (stereo not drawn) | -2.993%
O=C1O[C@@H]2CN(S(=O)(=O)N3CCCC3)C[C@@H]2N1CCc1cccc(Cl)c1 | 9.806%
CC(=O)c1cc(CN2C[C@@H](C(=O)O)[C@H](c3cccnc3)C2)cs1 | -13.15%
O=C(Nc1cc(F)ccc1OCC1CCCO1)c1ccoc1 (stereo not drawn) | -0.8662%
CN1CC(=O)N(c2cccc(F)c2)CC12CCN(S(=O)(=O)C1CC1)C2.O=C(O)C(F)(F)F (stereo not drawn) | -1.497%
COC(=O)c1cnc2c(c(C)nn2C)c1OC | 97.33%
CC(C)(CNC(=O)C1(c2ccccc2)CCOCC1)C(=O)O | 1.32%
OC(CN1CCCc2ccc(F)cc21)Cn1cccn1 (stereo not drawn) | -5.11%
Cc1cc(N2CCOC(c3ccc(C(N)=O)cn3)C2)ncn1 (stereo not drawn) | 105.9%
Cn1cc(NC(=O)Nc2ccccn2)cc(Cl)c1=O | 10.33%
CCc1nn(C)c(Cl)c1CN1C[C@@H](NC(=O)N(C)C)[C@H](C(C)C)C1 | 3.461%
CC1(C(=O)NCc2cccnc2Oc2ccc(F)cc2F)CCCNC1 (stereo not drawn) | -10.63%
CS(=O)(=O)NC(=O)c1nnn(-c2cccc(F)c2)c1C1CC1 | 110.8%
N#Cc1ccccc1N1CCCN(C(=O)NCc2cc[nH]n2)CC1 | 136.7%
CN(Cc1ccc(Cl)c(F)c1)C(=O)c1ccncc1F | 5.158%
O=C(c1cc2c([nH]c1=O)CCC2)N1CCCC1c1ccccn1 (stereo not drawn) | -3.505%
CS(=O)(=O)N1CCCN(CCCSCc2ccccc2)CC1 | 0.2965%
O=C(c1ccc(C(F)(F)F)nc1)N1CCCC(n2cncn2)C1 (stereo not drawn) | -5.926%
CC(=O)N1CCC2(CC1)CN(C(=O)c1cccc3[nH]ccc13)CCO2 | -6.539%
O=C(CCn1ccc2ccc(F)cc21)/N=c1\[nH]nc(C2CCCO2)s1 (stereo not drawn) | 105.1%
CN(CCCNC(=O)Nc1ccc(C#N)cc1)CC(F)(F)F | 3.488%
Cc1ncsc1CNc1ccn(Cc2ccccc2)n1 | -3.966%
CN(C)C(=O)C1CN(Cc2ccsc2)CCN(S(C)(=O)=O)C1 (stereo not drawn) | 92.25%
